About 2,000 (36%) of roughly 5,500 compounds were called active. About 18% were inconclusive and are not listed. This is one part of the list. A number with no mark means an inactive call. Cut-off read from the data, not from the text of the source: active = normalized growth mostly below about 0.91 (no sharp cut-off); inconclusive = no clear call, values can overlap the other calls; inactive = mostly above about 0.92.
Assay: chemical genetic growth profiling, strain panel (AID 1159580);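 note: tested at 20 µM; growth read once vehicle control cultures reached saturation at 30 °C; 1 = growth at the plate median or of vehicle wells; lower values mean less growth of the strain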
Conditions: growth OD

## OC[C@H]1O[C@@](CO)(O[C@@H]2O[C@H](CO)[C@@H](O)[C@H](O)[C@H]2O)[C@@H](O[C@@H]2O[C@H](CO)[C@@H](O)[C@H](O)[C@H]2O)[C@@H]1O
S. cerevisiae deletion strains, locus YJR043C, strain POL32, hits give low values
  normalized growth: 1.04
S. cerevisiae deletion strains, locus YJR066W, strain TOR1, hits give low values
  normalized growth: 0.956
S. cerevisiae deletion strains, locus YKL009W, strain mrt4, hits give low values
  normalized growth: 1.03
S. cerevisiae deletion strains, locus YKL068W, hits give low values
  normalized growth: 0.997
S. cerevisiae deletion strains, locus YKL085W, strain MDH1 (second series), hits give low values
  normalized growth: 1.01
S. cerevisiae deletion strains, locus YKL085W, strain MDH1, hits give low values
  normalized growth: 1.01
S. cerevisiae deletion strains, locus YKL160W, strain elf1, hits give low values
  normalized growth: 1.02
S. cerevisiae deletion strains, locus YKR001C, strain vps1, hits give low values
  normalized growth: 1.11 [resistant] (active)
S. cerevisiae deletion strains, locus YKR026C, strain gcn3, hits give low values
  normalized growth: 0.994
S. cerevisiae deletion strains, locus YKR091W, strain srl3, hits give low values
  normalized growth: 1.01
S. cerevisiae deletion strains, locus YLL001W, strain dnm1, hits give low values
  normalized growth: 0.996
S. cerevisiae deletion strains, locus YLL026W, hits give low values
  normalized growth: 1.02
S. cerevisiae deletion strains, locus YLL041C, strain sdh2, hits give low values
  normalized growth: 1.01
S. cerevisiae deletion strains, locus YLR027C, strain aat2, hits give low values
  normalized growth: 1.01
S. cerevisiae deletion strains, locus YLR039C, strain RIC1, hits give low values
  normalized growth: 1.18
S. cerevisiae deletion strains, locus YLR058C, strain SHM2, hits give low values
  normalized growth: 1.03
S. cerevisiae deletion strains, locus YLR102C, strain apc9, hits give low values
  normalized growth: 1.02
S. cerevisiae deletion strains, locus YLR113W, strain HOG1, hits give low values
  normalized growth: 0.986
S. cerevisiae deletion strains, locus YLR221C, strain rsa3, hits give low values
  normalized growth: 1.01
S. cerevisiae deletion strains, locus YLR258W, strain gsy2, hits give low values
  normalized growth: 1.02
S. cerevisiae deletion strains, locus YLR262C, strain YPT6 (second series), hits give low values
  normalized growth: 1
S. cerevisiae deletion strains, locus YLR262C, strain YPT6, hits give low values
  normalized growth: 1.16
S. cerevisiae deletion strains, locus YLR268W, strain sec22, hits give low values
  normalized growth: 1.05
S. cerevisiae deletion strains, locus YLR320W, strain mms22, hits give low values
  normalized growth: 1.03
S. cerevisiae deletion strains, locus YLR330W, strain CHS5, hits give low values
  normalized growth: 1.02
S. cerevisiae deletion strains, locus YLR342W, strain FKS1 (second series), hits give low values
  normalized growth: 1.08
S. cerevisiae deletion strains, locus YLR342W, strain FKS1, hits give low values
  normalized growth: 1.02
S. cerevisiae deletion strains, locus YLR357W, strain rsc2, hits give low values
  normalized growth: 0.991
S. cerevisiae deletion strains, locus YLR370C, strain arc18, hits give low values
  normalized growth: 1.03
S. cerevisiae deletion strains, locus YLR371W, strain rom2, hits give low values
  normalized growth: 0.999
S. cerevisiae deletion strains, locus YLR384C, strain iki3, hits give low values
  normalized growth: 1.01
S. cerevisiae deletion strains, locus YLR418C, strain cdc73, hits give low values
  normalized growth: 1.09
S. cerevisiae deletion strains, locus YML016C, strain PPZ1, hits give low values
  normalized growth: 1.01
S. cerevisiae deletion strains, locus YML032C, strain rad52, hits give low values
  normalized growth: 1.03
S. cerevisiae deletion strains, locus YML120C, strain ndi1, hits give low values
  normalized growth: 1.03
S. cerevisiae deletion strains, locus YML124C, strain tub3, hits give low values
  normalized growth: 1.01
S. cerevisiae deletion strains, locus YMR058W, strain fet3, hits give low values
  normalized growth: 1.02
S. cerevisiae deletion strains, locus YMR078C, strain ctf18, hits give low values
  normalized growth: 1.02
S. cerevisiae deletion strains, locus YMR125W, strain sto1, hits give low values
  normalized growth: 1.02
S. cerevisiae deletion strains, locus YMR129W, hits give low values
  normalized growth: 1.03
S. cerevisiae deletion strains, locus YMR205C, strain PFK2, hits give low values
  normalized growth: 1.04
S. cerevisiae deletion strains, locus YMR223W, strain ubp8, hits give low values
  normalized growth: 1.03
S. cerevisiae deletion strains, locus YMR231W, strain pep5, hits give low values
  normalized growth: 1.01
S. cerevisiae deletion strains, locus YMR263W, strain SAP30, hits give low values
  normalized growth: 1.02
S. cerevisiae deletion strains, locus YMR307W, strain GAS1, hits give low values
  normalized growth: 1.03
S. cerevisiae deletion strains, locus YNL067W, strain RPL9B, hits give low values
  normalized growth: 1.03
S. cerevisiae deletion strains, locus YNL071W, strain lat1, hits give low values
  normalized growth: 1.01
S. cerevisiae deletion strains, locus YNL128W, strain TEP1, hits give low values
  normalized growth: 1.03
S. cerevisiae deletion strains, locus YNL183C, strain NPR1, hits give low values
  normalized growth: 0.946
S. cerevisiae deletion strains, locus YNL209W, strain ssb2, hits give low values
  normalized growth: 1.02
S. cerevisiae deletion strains, locus YNL233W, strain BNI4, hits give low values
  normalized growth: 1.06
S. cerevisiae deletion strains, locus YNL248C, strain rpa49, hits give low values
  normalized growth: 1.01
S. cerevisiae deletion strains, locus YNL250W, strain rad50, hits give low values
  normalized growth: 1.03
S. cerevisiae deletion strains, locus YNL271C, strain bni1, hits give low values
  normalized growth: 1.02
S. cerevisiae deletion strains, locus YNL298W, strain CLA4, hits give low values
  normalized growth: 1.02
S. cerevisiae deletion strains, locus YNL307C, strain MCK1, hits give low values
  normalized growth: 1.01
S. cerevisiae deletion strains, locus YNL322C, strain KRE1 (second series), hits give low values
  normalized growth: 1.02
S. cerevisiae deletion strains, locus YNR049C, strain mso1, hits give low values
  normalized growth: 1.02
S. cerevisiae deletion strains, locus YNR052C, strain pop2, hits give low values
  normalized growth: 1.03
S. cerevisiae deletion strains, locus YOL006C, strain TOP1, hits give low values
  normalized growth: 1.23
S. cerevisiae deletion strains, locus YOL012C, strain htz1
  normalized growth: 1.32
S. cerevisiae deletion strains, locus YOL147C, strain pex11, hits give low values
  normalized growth: 1
S. cerevisiae deletion strains, locus YOR001W, strain rrp6, hits give low values
  normalized growth: 1
S. cerevisiae deletion strains, locus YOR061W, strain CKA2, hits give low values
  normalized growth: 1.04
S. cerevisiae deletion strains, locus YOR069W, strain VPS5, hits give low values
  normalized growth: 1.02
S. cerevisiae deletion strains, locus YOR070C, strain gyp1, hits give low values
  normalized growth: 1.01
S. cerevisiae deletion strains, locus YOR080W, strain dia2, hits give low values
  normalized growth: 1.02
S. cerevisiae deletion strains, locus YOR083W, strain WHI5, hits give low values
  normalized growth: 1.01
S. cerevisiae deletion strains, locus YOR106W, strain vam3, hits give low values
  normalized growth: 1
S. cerevisiae deletion strains, locus YOR136W, strain idh2, hits give low values
  normalized growth: 1.02
S. cerevisiae deletion strains, locus YOR144C, strain elg1, hits give low values
  normalized growth: 1.02
S. cerevisiae deletion strains, locus YOR184W, strain ser1, hits give low values
  normalized growth: 1.06
S. cerevisiae deletion strains, locus YOR231W, strain MKK1, hits give low values
  normalized growth: 1
S. cerevisiae deletion strains, locus YOR265W, strain rbl2, hits give low values
  normalized growth: 1.01
S. cerevisiae deletion strains, locus YOR270C, strain vph1, hits give low values
  normalized growth: 1.05
S. cerevisiae deletion strains, locus YOR290C, strain snf2, hits give low values
  normalized growth: 0.981
S. cerevisiae deletion strains, locus YOR316C, strain cot1, hits give low values
  normalized growth: 1.02
S. cerevisiae deletion strains, locus YPL051W, strain arl3, hits give low values
  normalized growth: 1.01
S. cerevisiae deletion strains, locus YPL055C, strain LGE1, hits give low values
  normalized growth: 1.08
S. cerevisiae deletion strains, locus YPL078C, strain atp4, hits give low values
  normalized growth: 1
S. cerevisiae deletion strains, locus YPL106C, strain sse1, hits give low values
  normalized growth: 1.02
S. cerevisiae deletion strains, locus YPL240C, strain hsp82, hits give low values
  normalized growth: 1.03
S. cerevisiae deletion strains, locus YPL256C, strain CLN2, hits give low values
  normalized growth: 1
S. cerevisiae deletion strains, locus YPR119W, strain clb2, hits give low values
  normalized growth: 1.03
S. cerevisiae deletion strains, locus YPR141C, strain kar3, hits give low values
  normalized growth: 1.02
S. cerevisiae deletion strains, locus YPR163C, strain tif3, hits give low values
  normalized growth: 1.04
S. cerevisiae deletion strains, locus YPR167C, strain met16, hits give low values
  normalized growth: 1.02
S. cerevisiae deletion strains, strain wtn01, hits give low values
  normalized growth: 1.04
S. cerevisiae strains, strain wild type, hits give low values
  normalized growth: 1.04

Source: PubChem BioAssay AID1159580 (chemical genetic matrix, 2015)
